The record followed here is PubChem BioAssay.

Usually inhibition stands for the relative decrease from the control value, in per cent. Broadly, the remaining activity is the signal under treatment as a percentage of the control signal.

Several values for one entry are separate records, joined by “and”; a condition that tells them apart may be missing. Equal entries are not always repeated. Inconclusive results are not listed. For part of these data: Potency and affinity values are given separately. Activity calls are given as the source filed them. Unless noted, how the calls were made is not given here.

The target of test [1] is ATP-dependent translocase ABCB1 (Homo sapiens) (UniProt P08183). The experiment in a line: MDR1 (ABCB1) efflux transporter inhibition, cell-based (AID 377; in the data active means fluorescence slope change above about 50%). The note with it: MDR1-expressing cells, fluorescent substrate accumulation slope; stronger effect = higher value; concentration not given here.
ATP-dependent translocase ABCB1 (Homo sapiens), sequence (P08183 whole entry, looked up): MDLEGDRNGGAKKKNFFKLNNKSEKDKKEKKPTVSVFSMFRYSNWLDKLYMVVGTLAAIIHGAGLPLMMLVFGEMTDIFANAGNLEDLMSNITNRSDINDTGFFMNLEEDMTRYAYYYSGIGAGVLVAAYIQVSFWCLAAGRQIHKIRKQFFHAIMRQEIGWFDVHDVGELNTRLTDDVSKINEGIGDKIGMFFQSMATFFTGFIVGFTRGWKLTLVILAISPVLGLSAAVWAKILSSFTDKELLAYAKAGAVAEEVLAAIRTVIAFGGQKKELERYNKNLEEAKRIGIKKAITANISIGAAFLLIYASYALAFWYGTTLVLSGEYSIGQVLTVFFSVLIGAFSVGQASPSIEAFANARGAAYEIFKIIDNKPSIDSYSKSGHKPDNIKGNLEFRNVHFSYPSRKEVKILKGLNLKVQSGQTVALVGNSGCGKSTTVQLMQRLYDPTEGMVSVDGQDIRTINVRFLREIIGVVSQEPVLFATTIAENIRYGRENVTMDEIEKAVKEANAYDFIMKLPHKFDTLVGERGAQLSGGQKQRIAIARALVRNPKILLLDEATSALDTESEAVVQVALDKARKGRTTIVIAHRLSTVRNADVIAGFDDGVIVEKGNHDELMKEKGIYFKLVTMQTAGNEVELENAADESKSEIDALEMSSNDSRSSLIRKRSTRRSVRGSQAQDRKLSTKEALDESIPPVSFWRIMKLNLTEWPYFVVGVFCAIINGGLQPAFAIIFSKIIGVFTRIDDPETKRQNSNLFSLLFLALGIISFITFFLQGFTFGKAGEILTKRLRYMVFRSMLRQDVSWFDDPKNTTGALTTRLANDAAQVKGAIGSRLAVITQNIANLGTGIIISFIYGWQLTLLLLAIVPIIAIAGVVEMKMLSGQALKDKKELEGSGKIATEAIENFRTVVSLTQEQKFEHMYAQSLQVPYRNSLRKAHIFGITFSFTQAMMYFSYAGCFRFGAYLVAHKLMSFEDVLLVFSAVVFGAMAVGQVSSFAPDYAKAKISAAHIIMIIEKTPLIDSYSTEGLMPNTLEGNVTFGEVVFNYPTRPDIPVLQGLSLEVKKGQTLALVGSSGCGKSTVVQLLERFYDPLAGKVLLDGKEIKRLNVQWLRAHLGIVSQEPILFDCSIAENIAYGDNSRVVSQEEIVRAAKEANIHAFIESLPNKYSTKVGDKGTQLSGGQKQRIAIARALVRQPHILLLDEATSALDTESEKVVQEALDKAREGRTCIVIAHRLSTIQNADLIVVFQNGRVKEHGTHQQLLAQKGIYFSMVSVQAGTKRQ
Test [2] in a line: polyglutamine-triggered caspase-3 activation inhibitors, cell-based (AID 1583). The conditions noted are these: polyglutamine-induced caspase-3 activation, cell assay; stronger effect = higher value;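 tested at 10 µM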.
Test [3] is described as follows: rescue of polyQ-huntingtin neuronal dysfunction in worms, whole organism, C. elegans mechanosensory neurons, N-terminal huntingtin (AID 1599). The note with it: touch response, stronger effect = higher value.
Test [4] can be described thus: enhancers of glutamate uptake in motor neurons, MN-1 cell line (AID 1612).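 Further: tested at 1 µM final; 0% = mean of DMSO vehicle wells on each plate; positive means more glutamate uptake than control and negative means less.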 The conditions noted are these: MN-1 motor neuron cells, stronger effect = higher value.
Test [5] can be described thus: suppressors of polyglutamine aggregation in yeast, 75Q-TubH (AID 1616). The note with it: S. cerevisiae 75Q-TubH polyglutamine aggregation suppression; stronger effect = higher value.
Test [6] in a line: hESC survival regulators, cell-based (AID 493140).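 Further: cells exposed to compounds for four days before counting.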 The conditions noted are these: human embryonic stem cell survival screen; stronger effect = higher value.
Test [7] is described as follows: reducers of polyQ inclusions in PC12 cells, cell-based, NGF-treated PC12, GFPQ80 (AID 1614).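 Further: lower means fewer inclusions and 0 means no inclusions at all.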 The conditions noted are these: PC12 NGF-treated GFP-polyQ80 inclusion reduction.
Test [8] can be described thus: circadian clock period modulators, cell-based, LOPAC library, luminescence reporter (AID 2774).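 Further: values are relative to mean of DMSO wells on each plate.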 The conditions noted are these: circadian reporter cells, at 7 µM, actives lie on both sides.
The subject of test [9] is Hepatitis C virus NS3 helicase. The experiment in a line: HCV NS3 helicase inhibitors, primary screen, biochemical, fluorescence polarization, LOPAC1280 library (AID 687035; in the data active means inhibition above about 37%). The note with it: Purified HCV NS3 helicase, Cy5-dT15 ssDNA binding fluorescence polarization; stronger effect = higher value; concentration not given here. (In fluorescence polarisation assays a small probe gives low polarisation when free and higher when bound to something large.)

Test [10] is described as follows: Cy5 fluorescence quenching or enhancement artefacts, artefact control for HCV NS3 helicase inhibitor project, biochemical, LOPAC1280 (AID 687037). The conditions noted are these: Cy5-DNA-NS3h complex fluorescence interference counterscreen. A general note: Counterscreens check selectivity or assay interference.
Test [11] in a line: Cy5 fluorescence interference with SSB-bound oligo, artefact control for HCV NS3 helicase inhibitor project, biochemical, NIH Clinical Collection, E. coli SSB (AID 743268).
In test [12] the test system is Hepatitis C virus NS3 helicase. The experiment in a line: HCV NS3 helicase inhibitors, primary screen, biochemical, fluorescence polarization, NIH Clinical Collection (AID 743270). The conditions noted are these: NS3 helicase binding to Cy5-dT15 DNA, stronger effect = higher value, concentration not given here.
The nature of test [13]: modulation of C. elegans fzo-1 (AID 1259413).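 Further: fzo-1 mutant C. elegans worms in liquid wells.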 The note with it: C. elegans fzo-1 modulator screen, mean read-out; stronger effect = higher value.
Test [14] in a line: phospholipid biosynthesis inhibitors in animal cells, primary screen, cell-based, LOPAC library, screen 4 (AID 1347384). The note with it: phospholipid biosynthesis inhibition screen, at 10 µM.
In a further test the test system is F380Y. The experiment in a line: modulators of BK channel variants, profiling panel, selectivity assay, cell-based, U2OS BacMam, thallium flux, beta subunits (AID 1259406;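 active means thallium flux through the channel raised or lowered by more than 3 SD from vehicle-only wells, actives on both sides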;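 further: initial slope of Thallos dye fluorescence rise after thallium is added; log ratio against the mean of 0.3% DMSO vehicle wells on the same plate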). The note with it: at 30 µM.
In another test the test system is F380Y/beta2Delta. The test is described as above. The note with it: at 30 µM.
Another test deals with R275C. The description is as above. The conditions noted are these: at 30 µM.
Another test has as its system R275C/beta1. The test is described as above. The note with it: at 30 µM.
For the next test, the system named is R275C/beta2Delta. Described as above. The note with it: at 30 µM.
For test [15], the system named is Aerobactin synthetase IucA (Klebsiella pneumoniae, hypervirulent). The experiment in a line: IucA enzyme inhibition, biochemical, LOPAC library, absorbance readout (AID 1346212).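 Further: 100% = no compound wells and 0% = no enzyme wells.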 The conditions noted are these: IucA enzyme assay, absorbance (OD) readout; stronger effect = lower value;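 tested at 8 µM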.

`C[C@@H]1C[C@@H]([C@H](O)CC2CC(=O)NC(=O)C2)C(=O)[C@@H](C)C1`: the fluorescence slope change in test [1] is 14.9% (inactive). The inhibition in test [2] was determined as 22.7%. This compound also displayed a rescue above control in test [3] of -0.63. Besides, the glutamate uptake change in test [4] is -43.8%. In addition, in [5], the aggregation suppression score turned out to be 0.0281. Moreover, in test [6], the survival was 0.417 (inactive).
On to `CCC1(c2ccc(N)cc2)CCC(=O)NC1=O` (stereo not given), for which the inhibition is 22.4% in test [2], -3% (inactive) in [9] and -2.27% (inactive) in test [12]. The compound also yielded a rescue above control in test [3] of 12.8. The glutamate uptake change in test [4] was 15.1%. This compound also registered an inclusion score in test [7] of 2. In addition, in test [5], the aggregation suppression score is 1.06. In [8], the period change is 0.015 h (inactive). Also, in test [6], the survival was 19.8 (inactive). Besides, the fluorescence ratio (interference) in test [10] was 1 (inactive). Moreover, the fluorescence ratio in [11] is 1.03 (inactive). Also, the mean signal in test [13] was 262 (inactive). Besides, in [14], the call was inactive. Moreover, the log fold change Tl+ flux in the test on F380Y was 0.023 (inactive); in the test on F380Y/beta2Delta it was -0.00163 (inactive); in the test with R275C, 0.0191 (inactive); in the test with R275C/beta1, -0.00575 (inactive); with R275C/beta2Delta, -0.0116 (inactive).
In the case of `CC(C)(C)NCC(O)c1ccccc1Cl` (stereo not given), the inhibition in [2] is 4.55%; in test [9] it was -4% (inactive). In test [3], this compound registered a rescue above control of -6.12. In addition, in test [4], the glutamate uptake change worked out at 2.34%. Moreover, in test [7], the inclusion score turned out to be 2. The compound further displayed an aggregation suppression score in test [5] of 1.28. Besides, in [8], the period change was -0.125 h (inactive). In test [10], the fluorescence ratio (interference) is 1 (inactive). For the same compound, the remaining activity in [15] was 113% (inactive). Besides, the outcome in [14] was inactive.
For `CC(C)N(CCC(C(N)=O)(c1ccccc1)c1ccccn1)C(C)C` (stereo not given), in test [1], the fluorescence slope change was 52.1% (active). Further, the inhibition in test [2] was -16.9%; in [9], 0% (inactive) and -1% (inactive); in [12], -3.18% (inactive). Further, the rescue above control in [3] is -8.3. Besides, the glutamate uptake change in [4] worked out at 24.3%. The same compound returned an inclusion score in [7] of 2. Further, in test [5], the aggregation suppression score worked out at 1.38. Besides, the period change in test [8] is 0.265 hour (inactive) and -0.11 hour (inactive). In addition, the survival in test [6] is 11.6 (inactive). For the same compound, the fluorescence ratio (interference) in test [10] was 1 (inactive). Moreover, the fluorescence ratio in test [11] is 0.1 (active). Moreover, in test [13], the mean signal was 254 (inactive). Also, the remaining activity in test [15] is 98.9% (inactive) and 93.2% (inactive). Moreover, the call in test [14] was inactive. Moreover, the log fold change Tl+ flux in the test with F380Y was -0.0248 (inactive); in the test on F380Y/beta2Delta it was 0.00612 (inactive); in the test on R275C it was 0.00817 (inactive); with R275C/beta1, -0.022 (inactive); in the test on R275C/beta2Delta it was -0.0143 (inactive).
For `C=C(C)[C@H]1Cc2c(ccc3c2O[C@@H]2COc4cc(OC)c(OC)cc4[C@@H]2C3=O)O1`, the fluorescence slope change in test [1] was 63.7% (active). Also, the inhibition in test [2] was 5.88%; in test [9] it was -1% (inactive). This compound also yielded a rescue above control in [3] of 0. In addition, in [4], the glutamate uptake change was -44.7%. The compound further showed an inclusion score in test [7] of 2. This compound came in with an aggregation suppression score in test [5] of 0.895. The period change in [8] is -1.31 h (inactive). Further, in test [10], the fluorescence ratio (interference) was 1 (inactive). Besides, the remaining activity in test [15] was 78.1% (inactive). The compound was called inactive in test [14].
As for `NCC(O)c1ccc(O)cc1` (stereo not given), the figures for the inhibition in [2] and in test [9] were -11.8% and -4% (inactive), respectively. For the same compound, the rescue above control in test [3] was -6.97. Besides, the glutamate uptake change in test [4] is -13.3%. This compound also yielded an inclusion score in test [7] of 2. For the same compound, in [5], the aggregation suppression score stood at 0.97. Moreover, the period change in [8] is -0.025 h (inactive). Moreover, the survival in [6] was 5.08 (inactive). Further, the fluorescence ratio (interference) in test [10] is 1 (inactive). The compound was classed as inactive in test [14].
